Assay outcomes: PubChem, National Center for Advancing Translational Sciences (NCATS)
A selection: hits, their analogues and other compounds. The true share with any hit is near 8%.
KB-V1 cytotox – kills drug-selected multidrug resistant KB-V1 cells | AID 1347076 | KB-V1 MDR cells viability, CellTiter-Glo, 72 h | Potency, µM (top dose mostly 46.1 µM), usual class: cytotoxic | actives 3.4% (n = 400,000); note: % is set by controls: 0 for no effect and ±100 for the full control effect; nearly all actives have a fitted effect of over 60% in size
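KB-V1, DMEM (no phenol red) + 10% FBS; cpd pin-transferred, titration series; 72 h, 37 degrees C; CellTiter-Glo, luminescence. Data normalized, curve-fit.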
MCF10A rerep – DNA re-replication induction in MCF 10a cells; AID 624296; Potency, µM (doses to about 46.1 µM), for the others: top-dose activity, positive = re-replication, usual class: activators; MCF 10A DNA re-replication, Hoechst nuclear intensity, 48 h; actives 2.9% (n = 350,000); note: % of control where 0% means no effect; nearly all actives have a fitted effect of over 50% in size
HT1080 IDH1KD tx – toxicity to HT-1080 IDH1 knockdown cells (counter line). HT-1080 IDH1 knockdown viability, ATP luminescence, 48 h. Potency, µM (doses to about 46.1 µM), for the others: at the highest dose activity, negative = toxicity, hits mostly cytotoxic. actives 2% (n = 360,000);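 note: 0% = DMSO wells and -100% = cell-free medium wells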
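Viability of IDH1-knockdown HT-1080 fibrosarcoma cells was assessed by CellTiter-Glo after 48 h at 37 °C with titrated compound; concentration-effect curves were classified by fit quality and response size.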
HT1080-NT tox – kills 2HG-producing HT-1080-NT fibrosarcoma cells; HT-1080-NT fibrosarcoma viability, CellTiter-Glo ATP luminescence, 48 h; Potency, µM (titrated, usually from 46.1 µM), for the others: at the top dose activity, negative = less viability, hits mostly cytotoxic; actives 1.6% (n = 360,000); AID 686970;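 note: NT is the 2HG producing partner of a matched IDH1 knockdown line; 0% = DMSO-treated cells and -100% = media-only wells without cells; nearly all actives have a fitted effect of over 55% in size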
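Fibrosarcoma NT cells, 750 per well in 5% FBS RPMI, were exposed to compound for 48 hours. Viability: CellTiter-Glo luminescence.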
KB-3-1 cytotox – KB-3-1 parental cell cytotoxicity; KB-3-1 viability, CellTiter-Glo ATP luminescence, 72 h; Potency, µM (top dose mostly 46.1 µM), hits mostly cytotoxic; actives 1.4% (n = 400,000); AID 1347075; note: % is set by controls: 0 for no effect and ±100 for the full control effect; nearly all actives have a fitted effect of over 60% in size
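Here the drug-naive KB-3-1 line serves as comparator for MDR sub-line selectivity; cells received compound titrations, 72 h at 37 °C, then CellTiter-Glo readout.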
SW480 rerep – inducers of DNA re-replication in SW480 colon cancer cells | actives 1.8% (n = 340,000) | AID 624297 | SW480 DNA re-replication, Hoechst DNA content imaging, 48 h | Potency, µM (doses to about 46.1 µM), without a hit: at the highest dose re-replication activation, hits mostly activators; note: % of control where 0% means no effect; nearly all actives have a fitted effect of over 55% in size
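Per well, 250 cells were exposed to pinned compound for 48 hr. Nuclear DNA was visualised with Hoechst (40 min, 37 C) and total object intensity recorded by fluorescence scanning.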
An asterisk follows results filed as active; i = inactive; ? = inconclusive; . = no result shown; ! = not active in a repeat. Calls come from the whole dose curve; as a rule, active = well fitted curve in the direction sought with a large enough effect; inconclusive = small, poorly fitted or top-dose-only effect, or another doubt; inactive = no such curve, though single readings can be large; an effect the other way counts as inactive or inconclusive. Potency is the fitted concentration of half-maximal effect.

SMILES | KB-V1 cytotox | MCF10A rerep | HT1080 IDH1KD tx | HT1080-NT tox | KB-3-1 cytotox | SW480 rerep
C=Cc1ccc(Cn2c(C)c(C(=O)NCc3ccc4c(c3)OCO4)sc2=O)cc1 | ? | . | -17% | -15% | ? | .
O=C(C=Cc1ccco1)c1ccco1 | ? | 6% | 10% | 9% | i | -4%
Cc1ccccc1C(=O)Nc1nc2c(s1)CC(C(C)(C)C)CC2 (centres undefined) | i | . | . | . | i | .
Cc1oc2ncn(CC(C)C)c(=O)c2c1C(=O)NC(C)c1ccccc1 (centres undefined) | ? | . | . | . | i | .
O=C(Nc1ccc(Cl)cc1Cl)[C@@H]1CC=C[C@@H]2CCN(C3CC3)C(=O)[C@@H]21 | ? | . | . | . | i | .
CCC1Oc2ccc(C)cc2N(CC(=O)N(Cc2ccc3c(c2)OCO3)CC2CCCO2)C1=O (centres undefined) | 6.5µM* | 7% | -9% | -1% | i | -2%
COc1c(F)cccc1C1=CC(=O)C[C@H](c2ccc3c(c2)OCO3)C1 | i | 13% | 0% | -4% | i | -4%
CCOc1ccc(C2=Nn3c(nnc3-c3ccccc3OC)SC2)cc1 | ? | ? | 0.01µM* | 0.21µM* | 0.012µM* | 0.26µM*
COc1ccc(CN(CC2CCCO2)C(=O)CN2C(=O)C(C)Oc3ccc(C)cc32)cc1OC (centres undefined) | ? | ? | -5% | -2% | i | 1%
Cc1cc(C)c(S(=O)(=O)N2CCC(N3CCN(Cc4ccc(F)cc4)C(=O)C3=O)CC2)c(C)c1 | i | . | . | . | i | .
CCOC(=O)Nc1ccc2nc(-c3cscn3)[nH]c2c1 | 3.7µM* | . | 26µM* | ? | 2.6µM* | .
O=C(Nc1cccc(Cl)c1Cl)c1ccc2c(c1)N(Cc1cccc(Cl)c1)C(=O)c1ccccc1S2(=O)=O | i | . | . | . | i | .
COc1ccccc1NC(=O)CSc1nc(C)c2c(c1C#N)CCCC2 | 7.3µM* | 7% | 2% | 2% | i | 6%
COc1cccc(N2C(=O)C(CC(=O)Nc3ccc(F)cc3)N(CCC3=CCCCC3)C2=O)c1 (centres undefined) | ? | . | . | . | i | .
O=C(Cc1ccc2c(c1)OCO2)NN=Cc1ccc([N+](=O)[O-])o1 | 23µM* | ? | -21% | -12% | i | 18µM*
CCc1ccc(NC(=O)Cn2c(=O)n(CCCCC(=O)NCCc3ccccc3)c(=O)c3ccccc32)cc1 | ? | . | . | . | i | .
CCC(=O)N1CCc2cc(Br)cc(S(=O)(=O)CCC(=O)N3CCN(c4ccccc4F)CC3)c21 | i | . | . | . | i | .
CC(Sc1nnc(CN2CCCC2)n1Cc1ccccc1)C(=O)Nc1ccc(F)cc1 (centres undefined) | i | ? | -5% | -17% | i | -1%
CC(C)(C)OC(=O)N1CCC(c2nnc(SCc3ccccc3)o2)CC1 | ? | . | . | . | i | .
CCOc1cc(/C=N/Nc2nc3ccccc3[nH]2)cc(Br)c1OCC(=O)N(C)C | ? | ? | ? | ? | ? | 2%
Cc1cc(C)c(Cn2c(C)c(CNCCCc3ccccc3)c(C(=O)O)c2C)c(C)c1 | ? | . | . | . | i | .
CCc1ccc(OCC(=O)Nc2cc(-c3ccc(C)cc3)no2)cc1 | i | . | . | . | i | .
COc1cc(C(=O)NC2CCN(C)CC2)ccc1Nc1ncc2c(n1)N(Cc1ccccc1)CCC(=O)N2C | ? | 23µM* | ? | 21µM* | ? | ?
Cc1cccc(Oc2nc(-c3ccccn3)nc3ccccc23)c1 | ? | 5% | 16µM* | ? | i | 79%
O=C(NC(Nc1ncc(S(=O)(=O)c2ccc([N+](=O)[O-])cc2)s1)(C(F)(F)F)C(F)(F)F)c1ccc(Cl)cc1 | ? | 9.2µM* | ? | 3.3µM* | 21µM* | ?
SMILES | KB-V1 cytotox | MCF10A rerep | HT1080 IDH1KD tx | HT1080-NT tox | KB-3-1 cytotox | SW480 rerep
O=C1C2C(c3ccccc3)=NN(c3ccccc3)C2C(=O)N1c1ccccc1 (centres undefined) | i | ? | 12% | 20% | i | 1%
COC(=O)c1cc2c(cc1NC(=O)c1cnn(-c3ccccc3)c1-n1cccc1)OCO2 | i | . | . | . | i | .
Cn1c2ccccc2c(=O)c2ccc(-c3ccc4c(c3)OCO4)cc21 | ? | 15µM* | -16% | -18% | ? | ?
CCOC(=O)c1cc2c(=O)n3ccccc3nc2n(Cc2ccco2)c1=NC(=O)c1cccc(F)c1 | ? | . | . | . | i | .
COc1ccc(NC(=O)CSc2nc3c(oc4ccccc43)c(=O)n2-c2ccccc2)cc1OC | i | . | . | . | i | .
COc1cccc(C(=O)NCCS(=O)(=O)N(C)Cc2ccccc2)c1 | 18µM* | 3% | 14% | 6% | i | 1%
COc1ccc(-c2cc3nc(-c4ccccc4)cc(N4CCN(C(=O)c5ccccc5)CC4)n3n2)cc1 | i | . | -19% | -10% | i | .
COc1ccc(/C=C/C(=O)c2cc(Cl)cc(Cl)c2O)c(OC)c1 | i | 6% | 0% | 19% | i | -72%
CCOC(=O)c1c(-c2ccccc2)csc1NC(=O)/C(C#N)=C\c1ccc(O)c(OC)c1 | i | 2.3µM* | -18% | -10% | i | ?
Cc1nc(NCC(=O)c2c[nH]c3ccccc23)sc1C | i | . | . | . | ? | .
O=C(O)c1ccc(N2C(=O)CSC2=S)cc1 | i | 17% | 10% | ? | i | -10%
CC(C)(C)c1ccc(OCCOc2ccc(C(C)(C)C)cc2NC=O)c(NC=O)c1 | ? | ? | 15µM* | ? | i | ?
COCCn1ccc2c(OCC(=O)Nc3cccc(OC)c3)cccc2c1=O | ? | . | . | . | i | .
CCOc1ccc(CCNC(=O)c2ccc3c(c2)N(Cc2ccccc2)C(=O)c2ccccc2S3=O)cc1OCC (centres undefined) | i | . | . | . | ? | .
CC1C2(C)OC(=N)C(C#N)(C(C)O2)C1(C#N)C#N (centres undefined) | i | ? | 1% | 18% | i | 1.3µM*
COc1cccc(C2C=C(c3ccc(C)c(C)c3)Nc3nnnn32)c1OC (centres undefined) | i | . | . | . | 4.1µM* | .
COc1ccc(NC(=S)NN(C)C(=S)Nc2ccc(OC)cc2)cc1 | ? | ? | 1.3µM* | 1.5µM* | ? | 3.7µM*
COCc1c(C#N)c(NCCc2ccc(F)cc2)nc(C)c1[N+](=O)[O-] | 5.2µM* | ? | 4% | 2% | ? | -4%
CCC(C)Sc1cccc(-c2nc3cc(C)ccn3c2NC2CCCCC2)c1 (centres undefined) | 16µM*! | 18µM* | 18µM* | 12µM* | ? | ?
